Test results reported in PubChem BioAssay AID624330 (Southern Research Specialized Biocontainment Screening …, 2012).
In all, about 340,000 compounds went through this assay and about 2,100 (0.62%) were called active.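 Rule for the calls: active = first-screen hits whose inhibition reached a set limit at any dose in the follow-up dose series; inconclusive = inhibition above the set first-screen limit but never retested; inactive = the rest.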 Only a sample is shown. Measured potencies and affinities stand elsewhere.

What follows are compounds tested against Rac GTPase-activating protein 1 (Homo sapiens) (UniProt Q9H0H5) (assay: MgcRacGAP GTPase-activating activity inhibitors, confirmation, biochemical, ADP Hunter fluorescence, primary and confirmatory (AID 624330;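 note: fluorescence reports GDP produced by GAP-driven GTP hydrolysis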)). Conditions: MgcRacGAP-stimulated Rac1 GTP hydrolysis, at 30 µM, hits give high values, GST-tagged Rac1 F28L mutant substrate.
Chain of Rac GTPase-activating protein 1 (Homo sapiens) (Q9H0H5 whole entry, looked up): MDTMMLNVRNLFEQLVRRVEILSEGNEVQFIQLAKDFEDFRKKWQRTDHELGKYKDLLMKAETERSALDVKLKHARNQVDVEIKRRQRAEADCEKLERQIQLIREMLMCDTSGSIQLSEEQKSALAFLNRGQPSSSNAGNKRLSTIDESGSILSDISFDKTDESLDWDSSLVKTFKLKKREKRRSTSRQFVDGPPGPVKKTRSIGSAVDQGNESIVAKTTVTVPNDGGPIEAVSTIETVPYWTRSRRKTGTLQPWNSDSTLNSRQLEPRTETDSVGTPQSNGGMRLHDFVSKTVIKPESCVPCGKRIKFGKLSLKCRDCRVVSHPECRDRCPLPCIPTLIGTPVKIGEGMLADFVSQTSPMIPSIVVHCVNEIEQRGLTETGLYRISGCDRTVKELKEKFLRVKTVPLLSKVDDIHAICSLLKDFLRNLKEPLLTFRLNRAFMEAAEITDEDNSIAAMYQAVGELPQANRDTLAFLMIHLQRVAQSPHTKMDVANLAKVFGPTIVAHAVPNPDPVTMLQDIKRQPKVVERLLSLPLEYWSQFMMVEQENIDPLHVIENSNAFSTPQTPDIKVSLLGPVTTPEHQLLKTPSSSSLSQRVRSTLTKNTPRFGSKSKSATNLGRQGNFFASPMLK

inhibition, inactive:
COC(=O)[C@@H](N)Cc1ccc(O)c(O)c1 -7.99%
N[C@@H](Cc1ccc(O)c(O)c1)C(=O)O 6.56%
COc1ccc(N2CC(C(=O)Nc3ccc(N4CCOCC4)cc3)CC2=O)cc1 (configuration not stated) 6.69%
CCOc1cc(C(c2c(C)[nH][nH]c2=O)c2c(C)[nH][nH]c2=O)ccc1OCc1ccc([N+](=O)[O-])cc1 -0.47%
Cc1ccccc1N(C(=O)c1csnn1)C(C(=O)NC1CCCCC1)c1ccncc1 (configuration not stated) -1.41%
Cc1cc2nc(-c3ccccc3)cc(=O)n2[nH]1 14.4%
Cc1nc2nc(-c3ccccc3)cc(=O)n2[nH]1 4.54%
CC(C)C(=O)Nc1nnc(NC(=S)Nc2ccccc2)s1 1%
COc1ccccc1Nc1ncnc2nc[nH]c12 6.06%
COc1cccc2[nH]c3c(Cl)ncnc3c12 5.53%
CCOCCn1c(SC(C)C(C)=O)nc2c1c(=O)[nH]c(=O)n2C (configuration not stated) 5.63%
CCOC(=O)c1c(C)oc2c(CN3CCN(C)CC3)c(Br)c(OC)c(O)c12 14.1%
COc1ccccc1N=Nc1c(C)n[nH]c1C 7.74%
COc1ccccc1N=Nc1c(C)noc1C 2.76%
COCCN(C(=O)CSc1nc2ccc(Cl)cc2[nH]1)c1c(N)n(Cc2ccccc2)c(=O)[nH]c1=O 10.9%
Cn1ncc(Cl)c1C(=O)N1CCN(c2cccc(Cl)c2)CC1 7.96%
CCN(c1ccccc1)S(=O)(=O)c1ccc(Cl)c(NC(=O)CN2CCCCCC2)c1 29.2%
CCN(c1ccccc1)S(=O)(=O)c1ccc(Cl)c(NC(=O)CN2CCN(C)CC2)c1 -0.66%
CCCCSCCCNC(=O)c1ccc(CS(=O)(=O)c2ccccc2OC)o1 5.81%
CC(C)Cn1c(-c2ccco2)n[nH]c1=S 26.8%
CC(C)Cn1c(-c2ccc(F)cc2)n[nH]c1=S 14.4%
CCOC(=O)C1=C(c2ccccc2)Nc2ncnn2C1c1ccc(O)cc1 (configuration not stated) 5.08%
COc1ccc(C2CC(c3ccncc3)=NN2c2ccc(S(N)(=O)=O)cc2)cc1 (configuration not stated) 9.08%
COc1ccc(N2C(=O)CSC2c2ccncc2)cc1 (configuration not stated) 8.8%
Cc1ccnc(NC(=O)c2cccc(NC(=O)c3ccccc3C)c2)c1 11.1%
O=C(CN1CCOCC1)N/N=C/c1ccc(-c2cccc(Cl)c2Cl)o1 7.09%
Clc1cccc(-c2ccc(C=Nc3ccc(N4CCOCC4)cc3)o2)c1 23.7%
Clc1ccc(-c2ccc(C=Nc3ccc(N4CCOCC4)cc3)o2)c(Cl)c1 9.07%
Clc1ccc(-c2ccc(C=Nc3ccc(N4CCOCC4)cc3)o2)cc1 25.6%
Cc1c(C)c2cccnc2c2ncccc12 8.09%
O=C1CCCc2oc3ccc(NS(=O)(=O)c4cccc5cccnc45)cc3c21 -1.33%
COc1ccc(Br)cc1S(=O)(=O)n1nc(C)cc1C -4.17%
CCN(CC(=O)NCCCn1ccnc1)S(=O)(=O)c1ccc(C)cc1 -8.53%
O=C(c1cccn2c(=O)c3cc(Cl)ccc3nc12)N1CCN(Cc2ccc3c(c2)OCO3)CC1 9.42%
Cc1cc(C)c(C#N)c(Sc2ccc(N)cc2)n1 8.38%
COc1ccccc1CN1CC(C(=O)NCc2cnn(C)c2)CCC1=O (configuration not stated) 5.74%
COc1cc(CNCc2ccco2)cc(OC)c1O 6.83%
COc1cccc(CNCc2cccc(OC)c2O)c1O -13.3%
CCOC(=O)c1ccccc1NC(=O)COC(=O)c1ccc(OCC(=O)N2CCOCC2)c(OCC)c1 4.78%
Cc1ccc(N(CC(=O)N2CCc3ccccc32)S(=O)(=O)c2cccs2)cc1 1.58%
COc1ccc(OCC#CCn2ccnc2)cc1 -14.9%
CCN1CCN(CC#CCOc2ccccc2OC)CC1 29.8%
COc1ccccc1OCC#CCNC1CCCCC1C (configuration not stated) 22.6%
COc1ccccc1OCC#CCSc1ncccn1 7.44%
CC1CC(C)CN(S(=O)(=O)c2ccc(C(=O)Nc3sccc3C(N)=O)cc2)C1 (configuration not stated) 3.38%
O=C(Cn1c(=O)cnc2ccccc21)Nc1cc(Cl)ccc1N1CCOCC1 -4.21%
CCN(CC(=O)Nc1ccc(OC)cc1)CC(=O)Nc1sc2c(c1C(=O)OC)CCCC2 3.58%
CCCC(=O)NC1=C(Cl)C(=O)c2ccccc2C1=O 24.7%
CCC(=O)Nc1c(C)cc(C)cc1Cl 12.3%
Cc1cccc(NC(=O)CN2CCN(C(=O)CN3C(=O)NC4(CCCCC4C)C3=O)CC2)c1C (configuration not stated) 7.46%
CCN(CC)c1ccc(/C=N/NC(=O)Cc2cccs2)c(O)c1 -34.9%
CCN(CC)c1ccc(/C=N/NC(=O)c2ccco2)c(O)c1 9.97%
CCOC(=O)N/N=C/c1ccc(F)cc1F 3.61%
CCN(CC)c1ccc(/C=N/Nc2ccc(C)cc2)c(O)c1 11.6%
CCN(CC)c1ccc(/C=N/Nc2nc(C)cc(=O)[nH]2)c(O)c1 22.4%
CCN(CC)c1ccc(/C=N/NC(=O)c2ccoc2C)c(O)c1 2.9%
CCN(CC)c1ccc(/C=N/Nc2ccccc2)c(O)c1 5.91%
CCN(CC)c1ccc(/C=N/NC(=S)NCc2ccccc2)c(O)c1 12.5%
CCOc1ccc(N(CC(=O)Nc2cc(Cl)ccc2C)S(C)(=O)=O)cc1 -0.16%
CCOc1ccc(CC(=NCCO)C2=C(O)CC(C)(C)CC2=O)cc1OCC 2.19%
Cn1c(=O)oc2cc(S(=O)(=O)NCCN3CCc4ccccc4C3)ccc21 -3.64%
CCN(CC)C(=O)CN1C(=O)C(=O)c2ccccc21 6.56%
Nc1ccn(CCCN2CCN(Cc3cccc4ccccc34)CC2)c(=O)n1 19.7%
Cc1ccccc1N1CCN(C(=O)NCc2cccc(Cl)c2)CC1 2.37%
Cc1ccc(S(=O)(=O)N2CCC(C(=O)NC3CCCCC3C)CC2)cc1 (configuration not stated) 17.3%
O=C(c1ccc(Cn2c(=O)[nH]c3ccccc3c2=O)cc1)N1CCN(c2ccccc2)CC1 -4.78%
CC(NC(=O)CCC(=O)NC(C)C1COc2ccccc2O1)C1COc2ccccc2O1 (configuration not stated) 6.94%
CCOC(=O)CCNCC1COc2ccccc2O1 (configuration not stated) 0.26%
COc1ccc2nc(NC(=O)CN(C)S(=O)(=O)c3cccs3)sc2c1 2.51%
Cc1c(C(=O)NC2CC(=O)N(c3ccc4c(c3)OCCO4)C2)cccc1[N+](=O)[O-] (configuration not stated) 10.5%
O=S(=O)(Nc1ccc(-c2ccc(NS(=O)(=O)c3ccccc3)cc2)cc1)c1ccccc1 -20.9%
COc1ccc(NC(=O)Cc2ccccc2)cn1 3.42%
COc1ccc(CS(=O)(=O)/C(Cl)=C(/Cl)C(=O)Nc2ccc(OC)nc2)cc1 19.4%
COc1ccc(NC(=O)/C(Cl)=C(/Cl)S(=O)(=O)Cc2ccccc2)cn1 25.6%
COc1ccc(NC(=O)C(Cl)=C(Cl)Cl)cn1 6.63%
CC(C)(C)c1nnc2cccc(Cl)n12 0.67%
CCN1C(=O)[C@H]2[C@@H](c3ccc(-c4ccc(C(C)=O)cc4)c(OC)c3)N3CCCC[C@@]3(C(=O)OC)[C@H]2C1=O 5.29%
CCc1cc(=O)oc2cc(OC(C)C(=O)NCc3ccccn3)ccc12 (configuration not stated) 7.67%
C/C(=N\NC(=O)c1ccc(NS(=O)(=O)c2cccs2)cc1)c1ccc(C(C)(C)C)cc1 8.43%
COCCNc1nc(CSc2ccccc2)nc2sc(C)c(C)c12 8.51%
COCCNCc1ccccc1 -2.56%
Cc1cc(C)cc(NC(=S)N2CCC(NC(=O)c3ccc(F)cc3)CC2)c1 4.86%
CCOc1ccc(NC(=O)C(NC(=O)C2CCC(C)CC2)C(C)C)cc1 (configuration not stated) 8.67%
CCOc1cc(-c2cc(-c3ccccc3)nc(N)c2C#N)ccc1O 38.4%
CCCc1cc(-c2ccc(O)c(OCC)c2)c(C#N)c(N)n1 -0.99%
COc1cc(/C=C(\C#N)c2[nH]nc(N)c2C#N)cc(OC)c1O 0.59%
COc1cc(-c2cc(-c3ccc(F)cc3)nc(N)c2C#N)ccc1O 40.9%
COc1ccc(-c2cc(-c3ccc(O)cc3)nc(N)c2C#N)cc1OC 11.9%
CCOc1cc(-c2cc(-c3ccc(C)cc3)nc(N)c2C#N)ccc1O 16.3%
CCN(CC(=O)Nc1ccc(C#N)cc1)CC(=O)Nc1ccc2c(c1)OCCO2 4.07%
CCNC(=O)N1CCC(n2nccc2NC(=O)CCCc2ccccc2)CC1 6.88%
COc1ccccc1OCCC(=O)Nc1ccc2c(c1)OCO2 2.43%
C=CC[N+](C)(C)CCN1C(=O)C2C(c3ccccc3)C=CC(c3ccccc3)C2C1=O (configuration not stated) -0.41%
C=CCC(NCc1ccco1)c1ccc(OC)c(OC)c1 (configuration not stated) -6.08%
O=C(Oc1ccc2c(c1)OCC2=O)c1ccccc1 0.9%
O=c1oc(-c2cccc(S(=O)(=O)N3CCOCC3)c2)nc2ccccc12 13.7%
Cc1cccc(NC(=S)NC(=O)/C=C/c2ccccc2)n1 -2.63%
